# Measurements reported in PubChem BioAssay.
# Active and inactive are the calls of the source.
# Tests used:
# [1] = compound effects on differentiated 3T3-L1 adipocyte viability – cell-based, 3T3-L1 adipocytes, calcein-AM fluorescence, 48 h, basal, profiling panel (AID 1163); conditions: 3T3-L1 adipocytes viability, higher = more signal
# [2] = compound effects on hepatocellular carcinoma cell viability – HepG2, calcein-AM fluorescence, 48 h, basal, profiling panel (AID 1164); conditions: higher = more signal
# [3] = compound effects on multiple myeloma cell viability – MM1S, calcein-AM fluorescence, 48 h, basal, profiling panel (AID 1165); conditions: higher = more signal
# [4] = calcein-AM signal in unstimulated myeloma cells – cell-based, calcein-AM fluorescence, 48 h, PK04 Diversity Set, profiling panel (AID 1166); conditions: RPMI8226 myeloma viability, higher = more signal;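 note: cells grown under basal conditions without added stimulus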
# [5] = JC-1 mitochondrial signal, unstimulated HepG2 cells – cell-based, JC-1 fluorescence, 24 h, 100 nL compound, profiling panel (AID 1167); conditions: HepG2 mitochondrial potential, higher = more signal
# [6] = JC-1 mitochondrial signal, unstimulated adipocytes – cell-based, JC-1 fluorescence, 3T3-L1 adipocytes, 24 h, 100 nL compound, profiling panel (AID 1168); conditions: JC-1 mitochondrial fluorescence, higher = more signal, called active from +8 up or from −8 down
# [7] = JC-1 mitochondrial signal, unstimulated myeloma cells – cell-based, JC-1 fluorescence, RPMI8226, 24 h, 100 nL compound, profiling panel (AID 1169); conditions: JC-1 mitochondrial potential fluorescence, higher = more signal
# [8] = JC-1 mitochondrial signal, unstimulated MM1S myeloma – cell-based, JC-1 fluorescence, 24 h, 100 nL compound, profiling panel (AID 1170); conditions: MM1S mitochondrial potential, higher = more signal
# [9] = resazurin metabolic signal in A549 cells – cell-based, resazurin fluorescence, 24 h, PK04 Diversity Set, profiling panel (AID 1171); conditions: A549 viability, higher = more signal, called active from +8 up or from −8 down
# [10] = resazurin metabolic signal in HepG2 cells – cell-based, resazurin fluorescence, 24 h, PK04 Diversity Set, profiling panel (AID 1172); conditions: HepG2 viability, higher = more signal
# [11] = budding yeast growth changes without added modifier – OD600, strain BY4716, 24 h, basal condition, primary screen (AID 1173); conditions: S. cerevisiae BY4716 growth, OD600, 24 h; higher = more signal, called active from +8 up or from −8 down
# [12] = viability profiling in MM1S myeloma cells – cell-based, resazurin fluorescence, basal, 24 h, PK04 Diversity Set, profiling panel (AID 1174); conditions: higher = more signal, called active from +8 up or from −8 down
# [13] = biological target: Dihydroorotate dehydrogenase (quinone), mitochondrial (Plasmodium falciparum (isolate 3D7)) (UniProt Q08210); assay: inhibition of P. falciparum DHODH – biochemical, C-terminal His tag, absorbance 600 nm, primary screen (AID 1175); conditions: PfDHODH enzyme, DCIP absorbance 600 nm; higher = more signal, called active from +8 up or from −8 down;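 note: recombinant parasite enzyme with a five histidine tag at its C terminus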
# Dihydroorotate dehydrogenase (quinone), mitochondrial (Plasmodium falciparum (isolate 3D7)), sequence (Q08210 whole entry, looked up): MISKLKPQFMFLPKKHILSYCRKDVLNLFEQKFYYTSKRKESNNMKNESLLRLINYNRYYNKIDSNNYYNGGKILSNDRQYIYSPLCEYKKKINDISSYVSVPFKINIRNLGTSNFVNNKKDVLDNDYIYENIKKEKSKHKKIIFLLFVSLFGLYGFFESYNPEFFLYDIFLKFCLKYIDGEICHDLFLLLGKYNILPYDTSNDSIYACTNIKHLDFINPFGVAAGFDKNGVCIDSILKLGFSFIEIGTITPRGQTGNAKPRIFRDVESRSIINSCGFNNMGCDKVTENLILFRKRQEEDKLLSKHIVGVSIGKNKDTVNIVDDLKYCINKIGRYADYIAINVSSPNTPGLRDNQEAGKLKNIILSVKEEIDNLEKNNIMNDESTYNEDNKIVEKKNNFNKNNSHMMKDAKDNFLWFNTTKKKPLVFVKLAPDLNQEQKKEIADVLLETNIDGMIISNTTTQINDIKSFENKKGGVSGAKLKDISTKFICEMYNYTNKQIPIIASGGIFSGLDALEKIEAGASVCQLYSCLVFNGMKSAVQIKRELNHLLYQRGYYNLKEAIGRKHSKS
# [14] = growth modulation of vineyard yeast isolate – strain RM11-1a, OD600, basal, 24 h, primary screen (AID 1177);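 note: cultures grown under basal conditions with no added stressor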; conditions: S. cerevisiae RM11-1a growth, OD600, 24 h; higher = more signal, called active from +8 up or from −8 down
# [15] = growth of efflux-deficient E. coli DRC39 – strain DRC39, OD650, 24 h, E. coli filamentation inducers, primary screen (AID 1178);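 note: growth measured as culture turbidity by optical density at 650 nm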; conditions: E. coli DRC39 acrAB, higher = more signal, called active from +8 up or from −8 down
# [16] = growth of efflux-deficient E. coli DRC39 – strain DRC39, OD650, 48 h, E. coli filamentation inducers, primary screen (AID 1179);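 note: screen aims at cell division blockers that make cells filament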; conditions: E. coli DRC39 delta-acrAB growth, higher = more signal, called active from +8 up or from −8 down
# [17] = viability profiling in RPMI8226 myeloma cells – cell-based, resazurin fluorescence, basal, 24 h, PK04 Diversity Set, profiling panel (AID 1180); conditions: higher = more signal;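 note: RPMI8826 multiple myeloma cell line at 5000 cells per well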
# [18] = biological target: E3 ubiquitin-protein ligase XIAP (Homo sapiens) (UniProt P98170); assay: small molecules binding XIAP protein – biophysical, small-molecule microarray, fluorescence 635 nm, primary screen (AID 1181); conditions: higher = more signal;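 note: score merges 667 nm emission and signal to noise over triplicate slides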
# E3 ubiquitin-protein ligase XIAP (Homo sapiens), sequence (P98170 whole entry, looked up, the tested form may be a part): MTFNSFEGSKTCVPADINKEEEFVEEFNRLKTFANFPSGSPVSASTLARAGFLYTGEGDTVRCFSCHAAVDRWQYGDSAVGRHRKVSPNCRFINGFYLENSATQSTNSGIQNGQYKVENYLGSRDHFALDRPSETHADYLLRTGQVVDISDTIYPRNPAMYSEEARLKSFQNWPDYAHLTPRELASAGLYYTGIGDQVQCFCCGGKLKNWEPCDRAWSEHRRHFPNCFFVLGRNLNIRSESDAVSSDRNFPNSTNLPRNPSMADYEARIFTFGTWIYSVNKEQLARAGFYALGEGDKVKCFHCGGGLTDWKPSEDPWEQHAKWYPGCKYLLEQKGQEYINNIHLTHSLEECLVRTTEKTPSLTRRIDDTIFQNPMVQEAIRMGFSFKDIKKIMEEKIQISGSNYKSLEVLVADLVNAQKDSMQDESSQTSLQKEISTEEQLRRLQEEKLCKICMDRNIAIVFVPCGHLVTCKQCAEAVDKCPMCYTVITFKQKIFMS
# [19] = test system: XIP peptide (Xip251-270) binding; assay: XIP fragment 251-270 binding compounds – biochemical, small-molecule microarray, fluorescence 635/667 nm, 0.1 µg/mL protein, primary screen (AID 1182); conditions: fluorescent protein binding, 635 nm, higher = more signal, called active from +8 up or from −8 down
# XIP peptide (Xip251-270) = assay: compounds binding XIP fragment 251-270 – biochemical, small-molecule microarray, fluorescence 635/667 nm, 0.5 µg/mL protein, primary screen (AID 1183); conditions: fluorescence 635 nm, higher = more signal
Compound,z-score [1],z-score [2],z-score [3],z-score [4],z-score [5],z-score [6],z-score [7],z-score [8],z-score [9],z-score [10],z-score [11],z-score [12],composite z-score [13],z-score [14],z-score [15],z-score [16],z-score [17],composite z-score [18],composite z-score [19],composite z-score (XIP peptide (Xip251-270))
COc1ccc([Si](C)(C)[C@@H]2[C@@H](CCn3cc(CCO)nn3)O[C@]3(C(=O)N(Cc4ccc(N5C(=O)c6cccc7cccc5c67)cc4)c4ccccc43)[C@H]2C)cc1,1.91,-4.48,-2.68,-4.34,1.75,2.83 (inactive),-1.04,-1.78,-2.38 (inactive),-1.3,-0.456 (inactive),-5.44 (inactive),0.0498 (inactive),0.643 (inactive),2.2 (inactive),1.02 (inactive),-4.14,0.0159,0.437 (inactive),0.739
CC(C)C(CO)N1C(=O)[C@@H]2[C@H]3C(=O)OCC=C[C@H]3OC23C=CCN(Cc2ccccc2)C(=O)[C@@H]13 (stereo not given in full),0.651,-0.384,0.33,0.0894,0.341,0.232 (inactive),0.159,1.96,-0.077 (inactive),0.25,-1.57 (inactive),0.699 (inactive),-0.429 (inactive),-0.752 (inactive),1.53 (inactive),1.03 (inactive),0.359,0.411,-0.433 (inactive),-1.18
CC(C)C(=C=CC[C@H](O)c1ccc(OCCO)cc1)C[C@H](O)COCc1ccccc1,0.475,-0.822,-3.38,-3.77,0.296,0.371 (inactive),-0.625,-1.36,0.515 (inactive),0.657,-3.15 (inactive),-1.83 (inactive),-1.09 (inactive),1.04 (inactive),1.35 (inactive),0.883 (inactive),-0.0676,-0.0233,0.941 (inactive),0.0727
CCN(CC)c1ccc(N2CC=CC34O[C@@H]5C=CCOC(=O)[C@@H]5[C@H]3C(=O)N(C(CO)C(C)C)[C@@H]4C2=O)cc1 (stereo not given in full),0.471,0.121,-0.413,-0.201,0.296,0.688 (inactive),1.08,0.728,0.461 (inactive),0.492,0.0588 (inactive),0.913 (inactive),0.764 (inactive),1.24 (inactive),1.21 (inactive),1.09 (inactive),0.687,0.0139,-0.0795 (inactive),-0.51
CC(C)C[C@@H]1NC(=O)[C@@]23C(=O)N[C@@H](Cc4ccccc4)C2[C@H](C)[C@@]2(C)O[C@H]2C3/C=C/C/C=C\CNC(=O)[C@H](Cc2ccccc2)NC1=O (stereo not given in full),1.14,0.331,0.0263,-0.928,1.42,0.868 (inactive),-0.0886,0.851,0.703 (inactive),0.182,-2.28 (inactive),-0.295 (inactive),0.113 (inactive),-0.748 (inactive),2.7 (inactive),1.22 (inactive),0.468,0.52,0.0183 (inactive),0.789
